From publication PMC7862700, “An all-to-all approach to the identification of sequence-specific readers for epigenetic DNA modifications on cytosine”

How the values were obtained:
Assay in all cases: DAPPL (digital affinity profiling via proximity ligation, sequencing); 10 mM Tris-HCl pH 7.5, 50 mM NaCl, 1 mM DTT, 4% glycerol, room temperature, 30 min; GST-TFs on glutathione beads, 16-mer random dsDNA library, 0.1% formaldehyde crosslink after washing; high values mean tight binding
FLI1 = target: T1, FLI1 (Homo sapiens, UniProt Q01543 1-452); settings: protein: recombinant; tags: N-terminal GST; dsDNA, one strand shown
T1 sequence: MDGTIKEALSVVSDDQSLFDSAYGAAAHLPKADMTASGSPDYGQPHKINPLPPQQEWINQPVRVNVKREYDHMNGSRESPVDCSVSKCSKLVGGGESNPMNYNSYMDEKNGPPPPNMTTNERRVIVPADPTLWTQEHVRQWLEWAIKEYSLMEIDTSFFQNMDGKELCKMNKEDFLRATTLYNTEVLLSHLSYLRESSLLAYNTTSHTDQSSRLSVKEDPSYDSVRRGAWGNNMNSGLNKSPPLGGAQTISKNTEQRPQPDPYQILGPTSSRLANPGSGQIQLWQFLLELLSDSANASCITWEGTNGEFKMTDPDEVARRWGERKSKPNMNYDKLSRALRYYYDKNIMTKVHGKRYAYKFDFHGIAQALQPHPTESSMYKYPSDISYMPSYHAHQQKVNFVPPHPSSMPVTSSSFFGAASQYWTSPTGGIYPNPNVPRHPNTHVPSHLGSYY
In short: (§1)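 GST fusions of human transcription factors were expressed in yeast and captured with glutathione beads. Once given DNA barcodes and pooled alongside a tag-only sample, they were incubated for 30 min at room temperature with 200 nmole of a random double-stranded 16-mer DNA library in Tris/NaCl/DTT/glycerol buffer, then washed, crosslinked (0.1% formaldehyde), proximity-ligated, PCR-amplified and sequenced on an Illumina NextSeq500. The binding signal of each hexamer is its read frequency for a factor divided by its frequency for the tag-only sample.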

ELK1 = target: T2, ELK1 (Homo sapiens, UniProt P19419 1-428); settings: protein: recombinant; tags: N-terminal GST; dsDNA, one strand shown
T2 sequence: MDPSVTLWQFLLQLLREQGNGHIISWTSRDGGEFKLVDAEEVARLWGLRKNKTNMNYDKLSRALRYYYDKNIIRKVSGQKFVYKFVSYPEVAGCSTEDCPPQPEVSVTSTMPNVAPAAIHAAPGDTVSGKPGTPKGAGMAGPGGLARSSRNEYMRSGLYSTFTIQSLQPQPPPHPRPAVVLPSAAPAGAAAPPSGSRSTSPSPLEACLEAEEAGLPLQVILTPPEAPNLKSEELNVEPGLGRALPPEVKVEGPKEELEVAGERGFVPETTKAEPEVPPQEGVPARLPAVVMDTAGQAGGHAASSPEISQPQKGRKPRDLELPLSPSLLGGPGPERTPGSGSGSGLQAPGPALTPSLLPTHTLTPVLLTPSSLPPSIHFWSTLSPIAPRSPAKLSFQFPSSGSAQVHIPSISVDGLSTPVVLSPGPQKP
In short: as §1

GABPA = target: T3, GABPA (Homo sapiens, UniProt Q06546 1-454); settings: protein: recombinant; tags: N-terminal GST; dsDNA, one strand shown
T3 sequence: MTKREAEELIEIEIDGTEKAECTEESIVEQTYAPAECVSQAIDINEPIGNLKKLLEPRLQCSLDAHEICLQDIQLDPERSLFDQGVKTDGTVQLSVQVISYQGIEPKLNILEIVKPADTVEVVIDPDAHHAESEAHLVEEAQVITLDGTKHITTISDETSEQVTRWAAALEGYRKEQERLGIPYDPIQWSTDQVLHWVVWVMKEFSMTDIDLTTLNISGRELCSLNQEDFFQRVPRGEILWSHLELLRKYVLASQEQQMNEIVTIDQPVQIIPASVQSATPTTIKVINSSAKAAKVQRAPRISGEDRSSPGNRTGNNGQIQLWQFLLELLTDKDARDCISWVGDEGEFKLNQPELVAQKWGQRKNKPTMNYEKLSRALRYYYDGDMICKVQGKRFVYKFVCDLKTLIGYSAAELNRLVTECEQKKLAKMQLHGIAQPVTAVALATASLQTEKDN
In short: as §1

ERG = target: T4, ERG (Homo sapiens, UniProt P11308 1-479); settings: protein: recombinant; tags: N-terminal GST; dsDNA, one strand shown
T4 sequence: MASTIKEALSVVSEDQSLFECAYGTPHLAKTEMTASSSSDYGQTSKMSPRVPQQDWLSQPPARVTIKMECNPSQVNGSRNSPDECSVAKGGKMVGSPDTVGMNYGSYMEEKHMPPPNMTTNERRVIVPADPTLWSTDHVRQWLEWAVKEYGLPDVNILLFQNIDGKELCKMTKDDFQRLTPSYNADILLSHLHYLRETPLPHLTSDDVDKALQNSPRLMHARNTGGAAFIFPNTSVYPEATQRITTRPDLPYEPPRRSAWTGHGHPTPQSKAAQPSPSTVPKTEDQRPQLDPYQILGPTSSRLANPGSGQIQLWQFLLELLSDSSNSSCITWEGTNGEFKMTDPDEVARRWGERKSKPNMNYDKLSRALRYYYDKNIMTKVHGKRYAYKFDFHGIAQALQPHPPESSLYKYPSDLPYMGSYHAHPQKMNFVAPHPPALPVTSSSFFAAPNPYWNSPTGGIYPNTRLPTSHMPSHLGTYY
In short: as §1

ELF1 = ELF1 (Homo sapiens, UniProt P32519 1-619); settings: protein: recombinant; tags: N-terminal GST; dsDNA, one strand shown
In short: as §1

EHF = target: T5, EHF (Homo sapiens, UniProt Q9NZC4 1-300); settings: protein: recombinant; tags: N-terminal GST; dsDNA, one strand shown
T5 sequence: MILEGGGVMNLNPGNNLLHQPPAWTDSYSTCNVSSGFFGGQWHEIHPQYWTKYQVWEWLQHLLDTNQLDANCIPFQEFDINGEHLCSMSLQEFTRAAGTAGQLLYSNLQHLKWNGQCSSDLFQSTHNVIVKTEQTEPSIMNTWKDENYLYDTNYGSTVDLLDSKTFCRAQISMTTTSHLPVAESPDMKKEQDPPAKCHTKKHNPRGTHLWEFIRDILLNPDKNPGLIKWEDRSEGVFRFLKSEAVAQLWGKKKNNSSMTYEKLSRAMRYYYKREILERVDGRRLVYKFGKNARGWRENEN
In short: as §1

SPI1 = SPI1 (Homo sapiens, UniProt P17947 1-270); settings: protein: recombinant; tags: N-terminal GST; dsDNA, one strand shown
In short: as §1

SPIB = SPIB (Homo sapiens, UniProt Q01892 1-262); settings: protein: recombinant; tags: N-terminal GST; dsDNA, one strand shown
In short: as §1

ELK3 = target: T6, ELK3 (Homo sapiens, UniProt P41970 1-407); settings: protein: recombinant; tags: N-terminal GST; dsDNA, one strand shown
T6 sequence: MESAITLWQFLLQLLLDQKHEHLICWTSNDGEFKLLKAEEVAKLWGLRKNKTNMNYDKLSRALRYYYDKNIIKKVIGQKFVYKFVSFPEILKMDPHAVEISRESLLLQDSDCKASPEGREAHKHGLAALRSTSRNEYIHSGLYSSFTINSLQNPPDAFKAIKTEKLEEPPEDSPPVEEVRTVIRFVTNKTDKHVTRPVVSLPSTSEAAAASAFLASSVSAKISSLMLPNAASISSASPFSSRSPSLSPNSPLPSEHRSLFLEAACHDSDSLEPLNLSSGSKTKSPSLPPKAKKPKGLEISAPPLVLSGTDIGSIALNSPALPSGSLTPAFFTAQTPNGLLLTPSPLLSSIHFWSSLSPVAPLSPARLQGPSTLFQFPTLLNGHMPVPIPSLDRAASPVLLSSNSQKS
In short: as §1

FEV = target: T7, FEV (Homo sapiens, UniProt Q99581 1-238); settings: protein: recombinant; tags: N-terminal GST; dsDNA, one strand shown
T7 sequence: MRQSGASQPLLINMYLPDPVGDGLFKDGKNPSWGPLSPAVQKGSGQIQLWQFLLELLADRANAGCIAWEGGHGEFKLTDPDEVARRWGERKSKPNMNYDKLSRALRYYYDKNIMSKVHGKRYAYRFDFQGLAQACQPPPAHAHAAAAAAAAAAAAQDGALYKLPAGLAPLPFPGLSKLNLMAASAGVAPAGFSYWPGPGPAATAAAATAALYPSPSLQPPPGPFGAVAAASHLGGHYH
In short: as §1

ETV5 = ETV5 (Homo sapiens, UniProt P41161 1-510); settings: protein: recombinant; tags: N-terminal GST; dsDNA, one strand shown
In short: as §1

HSF1 = HSF1 (Homo sapiens, UniProt Q00613 1-529); settings: protein: recombinant; tags: N-terminal GST; chain copies: 3; dsDNA, one strand shown
In short: as §1

SPIC = target: T8, SPIC (Homo sapiens, UniProt Q8N5J4 1-248); settings: protein: recombinant; tags: N-terminal GST; dsDNA, one strand shown
T8 sequence: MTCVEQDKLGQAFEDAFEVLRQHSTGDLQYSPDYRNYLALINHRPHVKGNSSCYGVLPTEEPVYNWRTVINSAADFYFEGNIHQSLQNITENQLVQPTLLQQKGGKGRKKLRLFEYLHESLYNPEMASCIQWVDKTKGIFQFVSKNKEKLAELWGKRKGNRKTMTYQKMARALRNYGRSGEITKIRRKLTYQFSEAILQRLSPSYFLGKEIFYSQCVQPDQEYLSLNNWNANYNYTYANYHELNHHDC
In short: as §1

ELF4 = ELF4 (Homo sapiens, UniProt Q99607 1-663); settings: protein: recombinant; tags: N-terminal GST; dsDNA, one strand shown
In short: as §1

ELK4 = target: T9, ELK4 (Homo sapiens, UniProt P28324-2 1-405); settings: protein: recombinant; tags: N-terminal GST; dsDNA, one strand shown
T9 sequence: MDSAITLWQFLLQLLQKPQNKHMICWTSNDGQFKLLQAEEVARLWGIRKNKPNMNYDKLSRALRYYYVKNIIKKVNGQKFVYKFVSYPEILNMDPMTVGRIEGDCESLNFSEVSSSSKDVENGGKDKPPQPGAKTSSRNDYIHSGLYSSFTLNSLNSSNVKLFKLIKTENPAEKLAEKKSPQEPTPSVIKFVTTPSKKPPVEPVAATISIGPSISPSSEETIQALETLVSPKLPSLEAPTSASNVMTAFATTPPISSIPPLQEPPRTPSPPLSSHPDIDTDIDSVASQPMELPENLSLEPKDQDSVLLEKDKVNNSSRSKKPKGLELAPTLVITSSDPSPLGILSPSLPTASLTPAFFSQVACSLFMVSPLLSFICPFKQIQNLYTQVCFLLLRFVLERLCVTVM
In short: as §1

ETV2 = target: T10, ETV2 (Homo sapiens, UniProt O00321 1-342); settings: protein: recombinant; tags: N-terminal GST; dsDNA, one strand shown
T10 sequence: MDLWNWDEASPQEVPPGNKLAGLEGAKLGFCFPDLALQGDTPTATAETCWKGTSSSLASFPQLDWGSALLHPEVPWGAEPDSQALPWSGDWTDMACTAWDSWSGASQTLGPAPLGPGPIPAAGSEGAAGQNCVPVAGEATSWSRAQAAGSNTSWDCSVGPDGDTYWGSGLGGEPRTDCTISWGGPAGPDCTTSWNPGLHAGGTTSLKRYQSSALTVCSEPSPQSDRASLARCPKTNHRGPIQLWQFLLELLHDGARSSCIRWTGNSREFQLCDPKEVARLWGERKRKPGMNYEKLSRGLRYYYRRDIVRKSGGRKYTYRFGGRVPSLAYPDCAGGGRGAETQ
In short: as §1

ELF3 = target: T11, ELF3 (Homo sapiens, UniProt P78545 1-371); settings: protein: recombinant; tags: N-terminal GST; dsDNA, one strand shown
T11 sequence: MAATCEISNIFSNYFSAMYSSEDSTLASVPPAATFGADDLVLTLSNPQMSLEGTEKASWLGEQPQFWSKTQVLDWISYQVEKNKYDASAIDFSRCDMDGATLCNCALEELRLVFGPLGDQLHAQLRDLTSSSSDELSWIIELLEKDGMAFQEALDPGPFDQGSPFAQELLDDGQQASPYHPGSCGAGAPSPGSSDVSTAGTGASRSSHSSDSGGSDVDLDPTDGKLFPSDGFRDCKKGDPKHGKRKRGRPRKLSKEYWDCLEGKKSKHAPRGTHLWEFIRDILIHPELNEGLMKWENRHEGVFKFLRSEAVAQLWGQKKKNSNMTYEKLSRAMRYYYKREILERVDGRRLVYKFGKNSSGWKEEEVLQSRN
In short: as §1

CRX = CRX (Homo sapiens, UniProt O43186 1-299); settings: protein: recombinant; tags: N-terminal GST; dsDNA, one strand shown
In short: as §1

ETV1 = ETV1 (Homo sapiens, UniProt P50549 1-477); settings: protein: recombinant; tags: N-terminal GST; dsDNA, one strand shown
In short: as §1

ELF4, sequence (Q99607 whole entry): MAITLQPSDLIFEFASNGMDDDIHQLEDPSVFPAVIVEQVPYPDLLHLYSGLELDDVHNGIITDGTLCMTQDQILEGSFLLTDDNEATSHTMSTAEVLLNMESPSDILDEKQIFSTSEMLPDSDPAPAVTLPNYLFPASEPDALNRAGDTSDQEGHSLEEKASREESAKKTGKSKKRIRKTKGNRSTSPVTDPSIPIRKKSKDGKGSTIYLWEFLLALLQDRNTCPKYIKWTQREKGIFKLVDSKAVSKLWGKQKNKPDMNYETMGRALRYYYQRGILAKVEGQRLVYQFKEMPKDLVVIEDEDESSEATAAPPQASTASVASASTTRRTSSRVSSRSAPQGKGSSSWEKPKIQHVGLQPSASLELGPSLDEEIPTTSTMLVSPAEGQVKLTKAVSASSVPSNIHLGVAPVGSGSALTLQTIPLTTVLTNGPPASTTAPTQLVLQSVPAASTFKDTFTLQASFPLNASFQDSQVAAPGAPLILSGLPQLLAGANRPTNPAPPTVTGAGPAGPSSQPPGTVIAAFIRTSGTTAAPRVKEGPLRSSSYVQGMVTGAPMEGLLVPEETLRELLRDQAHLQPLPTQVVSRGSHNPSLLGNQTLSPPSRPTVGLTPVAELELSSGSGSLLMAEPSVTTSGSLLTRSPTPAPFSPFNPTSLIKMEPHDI
SPIB, sequence (Q01892 whole entry): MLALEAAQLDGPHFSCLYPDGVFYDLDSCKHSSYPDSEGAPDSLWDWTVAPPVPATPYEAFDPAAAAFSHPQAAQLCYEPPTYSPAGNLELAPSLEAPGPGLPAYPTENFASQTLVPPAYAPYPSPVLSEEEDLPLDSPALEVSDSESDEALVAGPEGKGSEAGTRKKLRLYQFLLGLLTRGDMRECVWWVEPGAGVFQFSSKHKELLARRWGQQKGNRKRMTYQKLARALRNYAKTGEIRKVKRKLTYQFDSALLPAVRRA
HSF1, sequence (Q00613 whole entry): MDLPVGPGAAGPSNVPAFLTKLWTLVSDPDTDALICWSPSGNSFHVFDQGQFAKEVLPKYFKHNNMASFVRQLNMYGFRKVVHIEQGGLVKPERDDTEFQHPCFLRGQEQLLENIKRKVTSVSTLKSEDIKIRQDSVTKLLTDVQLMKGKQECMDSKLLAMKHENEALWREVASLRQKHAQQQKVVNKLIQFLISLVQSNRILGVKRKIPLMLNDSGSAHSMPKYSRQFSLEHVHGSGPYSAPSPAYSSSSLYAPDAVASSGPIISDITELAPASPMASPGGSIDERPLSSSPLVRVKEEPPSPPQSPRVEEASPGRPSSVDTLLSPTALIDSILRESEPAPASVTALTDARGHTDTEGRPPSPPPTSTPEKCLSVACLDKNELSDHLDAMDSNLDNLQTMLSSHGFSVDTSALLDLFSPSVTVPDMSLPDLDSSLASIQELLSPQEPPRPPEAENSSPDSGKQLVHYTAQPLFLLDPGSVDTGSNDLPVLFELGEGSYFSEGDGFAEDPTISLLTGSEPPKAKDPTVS
ETV5, sequence (P41161 whole entry): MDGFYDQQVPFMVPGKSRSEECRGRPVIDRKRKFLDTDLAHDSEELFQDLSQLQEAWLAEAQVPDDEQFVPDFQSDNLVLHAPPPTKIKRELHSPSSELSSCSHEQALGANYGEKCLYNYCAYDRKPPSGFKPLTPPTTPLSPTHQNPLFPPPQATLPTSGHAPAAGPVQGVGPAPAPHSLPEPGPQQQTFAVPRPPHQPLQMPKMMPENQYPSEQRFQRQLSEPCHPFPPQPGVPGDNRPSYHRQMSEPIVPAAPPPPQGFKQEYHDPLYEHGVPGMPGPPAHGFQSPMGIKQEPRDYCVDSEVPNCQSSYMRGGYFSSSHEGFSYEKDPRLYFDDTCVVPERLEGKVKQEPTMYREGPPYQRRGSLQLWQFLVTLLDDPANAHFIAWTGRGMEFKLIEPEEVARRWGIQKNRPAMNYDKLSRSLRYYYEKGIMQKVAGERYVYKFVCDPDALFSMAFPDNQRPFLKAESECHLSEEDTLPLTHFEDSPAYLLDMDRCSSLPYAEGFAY
ELF1, sequence (P32519 whole entry): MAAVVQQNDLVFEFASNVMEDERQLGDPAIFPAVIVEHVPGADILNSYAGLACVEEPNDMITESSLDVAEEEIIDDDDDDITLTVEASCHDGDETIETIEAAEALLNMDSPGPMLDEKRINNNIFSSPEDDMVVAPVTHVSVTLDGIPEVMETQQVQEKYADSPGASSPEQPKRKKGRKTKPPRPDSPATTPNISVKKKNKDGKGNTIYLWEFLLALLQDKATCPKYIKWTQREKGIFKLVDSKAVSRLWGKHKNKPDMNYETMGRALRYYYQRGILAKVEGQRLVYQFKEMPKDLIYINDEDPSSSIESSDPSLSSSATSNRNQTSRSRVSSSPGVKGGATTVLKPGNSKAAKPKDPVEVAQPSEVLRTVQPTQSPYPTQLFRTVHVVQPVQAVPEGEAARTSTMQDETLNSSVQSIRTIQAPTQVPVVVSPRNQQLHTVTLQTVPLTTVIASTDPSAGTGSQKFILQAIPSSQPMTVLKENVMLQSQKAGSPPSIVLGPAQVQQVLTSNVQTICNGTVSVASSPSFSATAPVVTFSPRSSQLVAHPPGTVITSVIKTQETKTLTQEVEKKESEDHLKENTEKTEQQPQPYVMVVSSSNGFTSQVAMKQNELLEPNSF
ETV1, sequence (P50549 whole entry): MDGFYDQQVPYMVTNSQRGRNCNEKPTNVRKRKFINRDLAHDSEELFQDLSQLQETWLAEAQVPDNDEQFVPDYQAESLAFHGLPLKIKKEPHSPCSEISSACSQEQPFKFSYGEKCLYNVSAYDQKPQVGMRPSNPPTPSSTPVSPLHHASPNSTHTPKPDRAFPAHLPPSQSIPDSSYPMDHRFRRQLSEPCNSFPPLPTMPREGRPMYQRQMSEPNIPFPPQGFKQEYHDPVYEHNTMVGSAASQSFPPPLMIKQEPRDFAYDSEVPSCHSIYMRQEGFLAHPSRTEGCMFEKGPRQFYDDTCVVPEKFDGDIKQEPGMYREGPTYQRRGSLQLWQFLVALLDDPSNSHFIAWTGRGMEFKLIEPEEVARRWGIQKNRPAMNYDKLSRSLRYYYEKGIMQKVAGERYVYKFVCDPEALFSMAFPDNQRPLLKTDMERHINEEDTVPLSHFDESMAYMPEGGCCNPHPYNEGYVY
CRX, sequence (O43186 whole entry): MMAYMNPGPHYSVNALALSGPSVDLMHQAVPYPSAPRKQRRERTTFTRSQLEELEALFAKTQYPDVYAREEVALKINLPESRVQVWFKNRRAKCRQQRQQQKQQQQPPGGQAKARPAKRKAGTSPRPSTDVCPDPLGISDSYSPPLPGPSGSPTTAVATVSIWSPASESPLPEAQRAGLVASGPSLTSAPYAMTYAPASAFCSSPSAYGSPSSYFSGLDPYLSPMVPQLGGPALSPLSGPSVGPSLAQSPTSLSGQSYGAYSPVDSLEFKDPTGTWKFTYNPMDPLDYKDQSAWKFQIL

ATGGAA
binding signal (FLI1): 1.17 fold enrichment (6-mer frequency, TF over GST control) | binding signal (ELK1): 1.11 fold enrichment (6-mer frequency, TF over GST control) | binding signal (GABPA): 1.18 fold enrichment (6-mer frequency, TF over GST control) | binding signal (ERG): 1.26 fold enrichment (6-mer frequency, TF over GST control) | binding signal (ELF1): 1.16 fold enrichment (6-mer frequency, TF over GST control) | binding signal (EHF): 1.2 fold enrichment (6-mer frequency, TF over GST control) | binding signal (SPI1): 1.18 fold enrichment (6-mer frequency, TF over GST control) | binding signal (SPIB): 1.19 fold enrichment (6-mer frequency, TF over GST control) | binding signal (ELK3): 1.11 fold enrichment (6-mer frequency, TF over GST control) | binding signal (FEV): 1.16 fold enrichment (6-mer frequency, TF over GST control) | binding signal (ETV5): 1.16 fold enrichment (6-mer frequency, TF over GST control) | binding signal (HSF1): 1.86 fold enrichment (6-mer frequency, TF over GST control) | binding signal (SPIC): 1.22 fold enrichment (6-mer frequency, TF over GST control) | binding signal (ELF4): 1.19 fold enrichment (6-mer frequency, TF over GST control) | binding signal (ELK4): 1.13 fold enrichment (6-mer frequency, TF over GST control) | binding signal (ETV2): 1.26 fold enrichment (6-mer frequency, TF over GST control) | binding signal (ELF3): 1.16 fold enrichment (6-mer frequency, TF over GST control) | binding signal (CRX): 1.22 fold enrichment (6-mer frequency, TF over GST control) | binding signal (ETV1): 1.24 fold enrichment (6-mer frequency, TF over GST control)
